# Laboratory results as given in the supplement of paper PMC3842684.
# Test system: P. falciparum NF54-pfs16-GFP early (I-III) stage gametocytes
# Assay: relative % inhibition of viable gametocyte number; higher = more gametocytocidal
# Details: 0.5 µM; stage: early (I-III) gametocyte; incubation 72 h
# Procedure, shortened: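 Relative inhibition was normalised to in-plate vehicle and positive-control wells, with viable gametocytes defined on confocal images as elongated GFP objects whose MitoTracker Red signal exceeded a cut-off. NF54 pfs16-GFP gametocytes, magnet-isolated at early (I/IIa, day 2) or late (day 8) stage, were plated at 10% parasitaemia, 0.1% haematocrit with compound at 5 or 0.5 µM. Plates were incubated 72 h at 37°C, 5% CO2, 5% O2, then stained overnight.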
row,Compound,relative % inhibition [%]
1,CCC(O)c1ccc(Br)cc1NC(=O)c1cccc(Cl)c1 (stereo unspecified),3.28
2,Cc1c(C)n(Cc2ccc(F)cc2)c2ccc(C(=O)NCc3ccco3)cc12,19.2
3,Nc1ccn(C2O[C@H](CO)[C@@H](O)[C@H]2O)c(=O)n1 (stereo partly specified),-12.7
4,c1ccc(-c2ccc(-c3nc4ccccc4[nH]3)cc2)cc1,-4.6
5,OC(CNCC1CCCO1)Cn1c2ccc(Cl)cc2c2cc(Cl)ccc21 (stereo unspecified),16.5
6,Nc1ccc(-c2nc3cc(Cc4ccc5[nH]c(-c6ccc(N)cc6)nc5c4)ccc3[nH]2)cc1,14.7
7,O=C1C2=C(Nc3ccccc3SC2c2ccccc2)c2ccccc21 (stereo unspecified),-7.59
8,CN(C)c1ccc(-c2nc3cc(N)ccc3[nH]2)cc1,-6.62
9,CC1CCN(Cc2ccc(NC(=O)c3cc4ccc5cccnc5c4[nH]3)cc2)CC1,19.6
10,COC(=O)c1ccc(C2C3=C(O)CC(c4ccc(F)cc4)CC3=Nc3ccccc3N2C(=O)c2ccccc2)cc1 (stereo unspecified),26.9
11,O=C(Nc1ccc(Br)cc1)Nc1cccc(Cl)c1,20
12,O=C1c2ccc3c4c(ccc(c24)C(=O)N1CCCCO)C(=O)N(CCCCO)C3=O,-9.07
13,O=C(NC1CCN(Cc2ccccc2)CC1)c1cc(C(=O)NC2CCN(Cc3ccccc3)CC2)cc(C(=O)NC2CCN(Cc3ccccc3)CC2)c1,20.3
14,FC(F)(F)c1cccc(Nc2nc3ccccc3nc2Nc2cccc(C(F)(F)F)c2)c1,96.8
15,COc1ccc(OC)c(C2C3=C(CC(C)(C)CC3=O)N(c3ccc(Cl)c(Cl)c3)C3=C2C(=O)CC(C)(C)C3)c1,13.6
16,COc1ccc(C=C2SC(=N)N(c3ccccc3OC)C2=O)cc1,11
